Screens from PubChem.
Most compounds without a hit are left out; they make up all but 4.2% or so of the library.
GDH-TPI counter-1: GDH-TPI coupling enzyme inhibitors, primary screen, artefact control for M. tuberculosis FBA inhibitor project, biochemical, absorbance, full deck. 1.2% of 360,000 active. GDH-TPI coupled enzyme counterscreen, NADH absorbance. inhibition, % at 4.8 µM; in the data active means inhibition above about 30%
CCHFV vOTU inh: CCHFV vOTU protease inhibitors, primary screen, biochemical, Pep-AMC substrate, fluorescence. Crimean-Congo hemorrhagic fever virus L polyprotein viral ovarian tumor (vOTU) protease …. inhibition, % at 11.5 µM. 0.55% of 370,000 active; in the data active means inhibition above about 30%
Mtb FBA inh: Mtb FBA enzyme inhibitors, primary screen, biochemical, fluorescence, strain H37Rv; inhibition, % at 1 µM; purified M. tuberculosis FBA, fluorescence read-out; 2.3% of 360,000 active; Fructose-bisphosphate aldolase (Mycobacterium tuberculosis (strain ATCC 25618 / H37Rv)), …; AID 588726, 2011
RecA intein inh: Mtb RecA intein splicing inhibitors, primary screen, biochemical, fluorescence, HTS | Protein RecA (Mycobacterium tuberculosis (strain ATCC 25618 / H37Rv)), P9WHJ3 | cell-free RecA intein splicing | inhibition, % (no concentration beside the values) | 0.75% of 290,000 active | AID 2221, 2009; in the data active means inhibition above about 30%
Target sequence (P9WHJ3 whole entry, looked up): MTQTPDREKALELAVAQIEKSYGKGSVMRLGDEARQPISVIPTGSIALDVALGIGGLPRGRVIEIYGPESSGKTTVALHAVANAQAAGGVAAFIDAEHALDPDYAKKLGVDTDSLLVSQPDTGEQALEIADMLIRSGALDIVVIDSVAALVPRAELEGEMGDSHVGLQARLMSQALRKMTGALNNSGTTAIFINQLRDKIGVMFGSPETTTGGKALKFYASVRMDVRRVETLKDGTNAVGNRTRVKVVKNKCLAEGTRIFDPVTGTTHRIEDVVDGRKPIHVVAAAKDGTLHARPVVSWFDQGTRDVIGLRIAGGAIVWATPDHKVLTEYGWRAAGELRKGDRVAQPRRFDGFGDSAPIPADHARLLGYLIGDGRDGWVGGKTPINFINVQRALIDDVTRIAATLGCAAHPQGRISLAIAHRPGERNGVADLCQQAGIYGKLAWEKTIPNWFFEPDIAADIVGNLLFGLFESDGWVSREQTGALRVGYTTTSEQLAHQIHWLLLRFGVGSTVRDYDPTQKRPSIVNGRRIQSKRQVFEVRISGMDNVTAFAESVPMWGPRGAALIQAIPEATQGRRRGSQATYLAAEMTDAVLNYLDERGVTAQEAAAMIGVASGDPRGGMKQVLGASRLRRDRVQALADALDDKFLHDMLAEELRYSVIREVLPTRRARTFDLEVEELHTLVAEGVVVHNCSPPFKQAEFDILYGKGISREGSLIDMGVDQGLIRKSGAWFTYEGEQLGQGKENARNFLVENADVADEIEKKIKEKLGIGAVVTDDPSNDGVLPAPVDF
Mtb FBA confirm: M. tuberculosis aldolase blockers, biochemical, fluorescence, strain H37Rv, confirmation. shares compounds with Mtb FBA inh. purified M. tuberculosis FBA, fluorescence read-out. inhibition, % at 1 µM. 78% of 5,600 active. AID 651616, 2012
GDH-TPI counter-2: GDH-TPI coupling enzyme inhibitors, artefact control for M. tuberculosis FBA inhibitor project, biochemical, fluorescence, high throughput; shares compounds with Mtb FBA inh; GDH-TPI coupled enzyme counterscreen; inhibition, % at 1 µM; 81% of 5,600 active; in the data active means inhibition above about 10%
GDH-TPI DR: GDH-TPI coupling enzyme inhibitors, dose response, artefact control for M. tuberculosis FBA inhibitor project, biochemical, fluorescence, IC50; shares compounds with Mtb FBA inh; IC50, µM; 79% of 170 active; AID 652145, 2013; GDH-TPI coupled enzyme assay, artifact counterscreen; call rule not given here
Hits are given with their value; - = inactive; . = no result shown; + = active, no number. Unless noted, no stated cut-off is given here; in the data, active means inhibition above about 27%; inactive means the rest.

SMILES	GDH-TPI counter-1	CCHFV vOTU inh	Mtb FBA inh	RecA intein inh	Mtb FBA confirm	GDH-TPI counter-2	others
COc1ccc2cc3cc(C(=O)NC4CC4)sc3nc2c1	-	-	102	-	130	117
Cc1ccc2cc3cc(C(=O)N4CC(C)CC(C)C4)oc3nc2c1 (stereo not given)	-	-	-	.	.	.
O=Nc1c(O)ccc2cc(S(=O)(=O)O)ccc12	-	.	-	.	.	.
N/C(=N\OC(=O)/C=C/c1ccccc1)c1ccccn1	-	-	-	-	.	.
Cc1cn(C2CCCCC2)c(=O)n(-c2ccccc2)c1=O	-	-	37	.	+	177
CCCCCCCCN1C(=O)[C@@H](CC(=O)N2CCCCC2)C[C@@]2(C(=O)OC)C1=C[C@H](C(C)(C)C)O[C@@H]2C	.	-	.	.	.	.
Cc1cccc(C)c1NC(=O)C1(C)CN(S(C)(=O)=O)CC(=O)N1CC(F)(F)F (stereo not given)	.	-	.	.	.	.
CCOC1=C/C(=C/c2c(N)n3nc(CC(=O)N4CCCCC4)sc3nc2=O)C=CC1=O	-	-	-	-	.	.
O=C(N/N=C/C=C/c1ccccc1)c1ccccn1	35	-	65	-	180	174
COC(=O)C1=CN(Cc2cccs2)C=C(C(=O)OC)C1c1cccc(O)c1	-	-	85	-	94	82
CN(CCCC(=O)N1CCCC(C(N)=O)C1)S(=O)(=O)c1ccc(F)cc1 (stereo not given)	-	-	-	-	.	.
Cc1ccc2nc(-c3sc4nc(C)cc(C)c4c3N)[nH]c2c1	-	-	30	-	112	82
Cc1c(O)ccc2c(CN3CCOCC3)cc(=O)oc12	-	-	71	-	46	38
O=C1CC(NS(=O)(=O)c2ccccc2F)CN1c1ccc2c(c1)OCCO2 (stereo not given)	-	-	-	-	.	.
C=CCNC(=O)/C(C#N)=C/c1c(N2CCN(c3ccc(OC)cc3)CC2)nc2c(C)cccn2c1=O	-	-	45.9	-	173.8	157.9
Cc1ccc2nc(-c3ccc(N4C(=N)SC5CS(=O)(=O)CC54)cc3)sc2c1 (stereo not given)	-	-	47.8	-	80.3	66.1
CC(C)NC(=O)C1Cc2c(-c3ccc(Cl)cc3)ccnc2O1 (stereo not given)	-	-	-	.	.	.
O=C1CCC(=O)c2ccc3c4c(ccc1c24)CC3	32	-	42	.	-	-	GDH-TPI DR=3.6
O=C(Nc1ccc(Oc2ccccc2)cc1)C1CCCN1S(=O)(=O)c1cccc2cccnc12 (stereo not given)	.	-	.	.	.	.
Cc1ccc(C(=O)N/N=C/c2cn(Cc3ccccc3)c3ccccc23)cn1	-	-	-	-	.	.
N=c1c(C(=O)NCCc2ccccc2)cc2c(=O)n3ccccc3nc2n1Cc1ccco1	-	-	30.4	-	+	162.7
Cc1ccccc1NC(=O)CSc1n[nH]c(-c2ccccn2)n1	-	-	-	-	.	.
CC(C)(C)C(=O)NC1CCCCN(Cc2ccc(Cl)cc2)C1=O (stereo not given)	.	-	.	.	.	.
CCN(CC)c1ccc(N=Cc2ccc(N(CC)CC)cc2O)cc1	-	-	-	-	.	.
CCN1CCN(C(=O)c2ccc3c(c2)N(Cc2ccc(C)cc2)CCS3)CC1	-	-	-	-	.	.
SMILES	GDH-TPI counter-1	CCHFV vOTU inh	Mtb FBA inh	RecA intein inh	Mtb FBA confirm	GDH-TPI counter-2	others
Cc1ccc(S(=O)(=O)NCC(=O)N(CC(=O)NCC2CCCO2)Cc2ccco2)cc1 (stereo not given)	-	-	-	-	.	.
COC(=O)C1=CN(C(C)c2ccccc2)C=C(C(=O)OC)C1c1cc(OC)c(OC)c(OC)c1 (stereo not given)	-	-	71	-	52	48
O=S(=O)(Nc1ccc(-c2cn3cccnc3n2)cc1)c1ccccc1	-	-	64	-	-	-
CN(C)c1ccc(/C=C/c2nc3ccccc3c(=O)n2-c2ccc(C(=O)O)cc2)cc1	-	-	-	-	.	.
FC(F)(F)c1cccc(NC(=S)NCc2ccccc2)c1	-	-	-	-	.	.
Cc1c(C(c2cccc(Br)c2)c2c(C)n(C)n(-c3ccccc3)c2=O)c(=O)n(-c2ccccc2)n1C	-	-	-	-	.	.
CCCCn1c(=O)[nH]c(=O)c2c1nc(-c1ccncc1)n2CCOC	-	-	-	-	.	.
COc1ccccc1N1C(=O)N(CC(=O)C(C)(C)C)c2ccccc2S1(=O)=O	-	-	-	-	.	.
Cc1cc(C)n2c(nc3ccccc32)c1C(=O)NCc1ccccc1	-	-	48	-	-	15
Cc1cccc2[nH]c3c(N4CCN(C(=O)c5ccco5)CC4)ncnc3c12	-	.	44	-	58	42
COc1ccc(/C=C(\C#N)C(=O)OCC(=O)Nc2ccc(-c3nc4ccc(C)cc4s3)cc2)cc1	-	-	31	-	119	90
CCCCNC(=S)N(CCN(CC)CC)Cc1cc2cc3c(cc2[nH]c1=O)OCO3	32.9	-	32.3	-	-	-	GDH-TPI DR=4.92
O=C(NCc1ccccn1)[C@@H]1CCCN1C(=O)[C@@H]1CCCN1C(=O)c1c(F)cccc1F	.	-	.	.	.	.
Cc1nn(-c2ccccc2)c2sc(C(=O)OC3CCOC3=O)cc12 (stereo not given)	-	-	56	-	31	20
COc1ccc(-c2nc3ccccn3c2NC2CCCCC2)cc1SC1CCCCC1	-	-	44	-	132	115
CC(C)(Cc1ccc(O)cc1)NC(=O)SCc1ccccc1	-	-	-	-	.	.
CC(=O)Oc1ccc2c(C)cc(=O)[nH]c2c1	-	-	58	-	-	-
Nc1c(C(=O)NCc2ccc(F)cc2)c2nc3ccccc3nc2n1CCCN1CCOCC1	-	-	47.9	-	+	+
Cc1ccc(-c2cc(C(F)(F)F)c(C#N)c(SCCC#N)n2)o1	-	-	31	-	159	153
CC1CC(C)CN(C(=O)COC(=O)c2ccc3ccccc3n2)C1 (stereo not given)	-	-	-	.	.	.
O=S(=O)(c1cccc(-c2cn3cccnc3n2)c1)N1CCCCCC1	-	-	62	-	58	49
